# Source: PubChem BioAssay
# Wnt bcat act – Wnt/beta-catenin pathway activators, primary screen, cell-based, plate reader, single point; Wnt/beta-catenin reporter cell assay, activator; activation, % at 9.35 µM; hit rate 1.2% among 300,000; AID 743398, 2014; in the data active = activation above about 30%, passing the limit was not always enough; inconclusive = no clear call, values can overlap the other calls;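 note: 0% = neutral control wells and 100% = positive control wells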
# HSF1 inh – HSF1 inhibitors in luciferase reporter cells, primary screen, cell-based, NIH3T3, luminescence. NIH3T3-HGL HSE-luciferase, MG132-induced, luminescence 8 h; hits give low values. activity change, negative = inhibition, % at 7.5 µM (by protocol). hit rate 0.77% among 300,000. AID 2098, 2009;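 active = more than half of replicate wells show activity change below -50%, luminescence cut by over half; inconclusive = some wells, but at most half, below -50%; inactive = no replicate well below -50%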;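 note: luciferase reports HSF-1 transcriptional activity via heat shock element; 0% = median of DMSO wells and -100% = zero luminescence signal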
# esBAF inh – Bmi1 luciferase reporter increase in mESCs, primary screen, esBAF inhibitor project, mouse ES cells, Bmi1 luciferase knock-in, single point | 24 h; 100% = twice the neutral-well signal | reporter increase, % at 12.5 µM | hit rate 2% among 350,000 | AID 602393, 2012; in the data active = activation above about 40%; inconclusive = no clear call, values can overlap the other calls;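 note: 0% = median of the plate's neutral control wells and 100% = double that signal; a rise in the Bmi1 reporter signal indicates esBAF inhibition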
# MITF act – activators of MITF-driven TRPM1 promoter reporter, primary screen, cell-based, SK-MEL-5, luciferase, single point | hit rate 0.75% among 300,000 | activation, % at 12.5 µM | SK-MEL-5 TRPM1-promoter luciferase, 24 h; % of positive control, neutral wells = 0;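 active = mean activation of at least 80% with every replicate also reaching 80%; inconclusive = mean reaches 80% but some replicate falls short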;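 note: 0% = neutral control wells and 100% = parthenolide positive control wells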
# HSF-1 act – HSF-1 activators, primary screen, NIH3T3-HGL cells, MG132 stress, luminescence, single point; NIH3T3-HGL HSF-1 luciferase reporter, 8 h; 100% = twice DMSO control signal; activation, % at 9 µM; hit rate 1.7% among 300,000;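 active = mean replicate activation of at least 50% with a set share of replicates each reaching 50%; inconclusive = only one of those two conditions met; inactive = mean below 50% and too few replicates reaching it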;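 note: 0% = median of the neutral control wells and 100% = twice that signal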
# The depositor's hits bear a star; ? = inconclusive; nt = not tested or not shown. Most compounds without a hit are left out; they make up all but 3.8% or so of the library.
SMILES,Wnt bcat act,HSF1 inh,esBAF inh,MITF act,HSF-1 act
O=C(N/N=C/c1ccsc1)c1ccc2c(c1)OCO2,14,nt,49*,86*,nt
O=C(NCc1ccc(F)cc1)C1CCCN(S(=O)(=O)c2cccc3nsnc23)C1 (configuration not stated),nt,6,7,5,3
Cc1cccc(Cl)c1NC(=O)N1CCCN(c2nc3ccc(Cl)cc3s2)CC1,0,5,15,-25,22
Cc1cc(C)c(-c2csc(NC(=O)C3=COCCO3)n2)c(C)c1,0,-4,29,-8,-6
O=C(NCC(c1ccc(F)cc1)N1CCOCC1)c1c(F)cccc1F (configuration not stated),39*,7,3,3,26
COc1ccc(OC)c(/C=N/Nc2nncn2/N=C/c2cc(OC)ccc2OC)c1,0,38,4,-3,81*
CCCC#Cc1ccc2c(c1)O[C@@H](CN(C)CCC)[C@H](C)CN([C@@H](C)CO)S2(=O)=O,nt,nt,7,nt,nt
COC(=O)c1cc(NC(=O)c2cccs2)ccc1N1CCOCC1,-3,2,nt,3,5
CCOc1ccc(Br)cc1CNc1ccc2c(c1)OCCO2,-1,-56*,nt,-9,-63
CCCC(=O)NC(c1ccc(OC)cc1)c1ccc2cccnc2c1O (configuration not stated),-2,1,nt,-71,10
O=C(O)COc1ccccc1/C=N/NC(=O)c1ccc(F)cc1,0,-10,3,-5,-20
C/C(=N\Nc1nc(C(C)(C)C)cs1)c1ccccc1,13,35,11,61,45
Clc1ccc(-n2ncc3c(NCc4ccco4)ncnc32)cc1,60*,-2,52*,nt,41
CC(/C=N/NC(=O)Cc1cccs1)=C\c1ccccc1,nt,60,nt,124*,122*
Cc1cccc(NC2(C(F)(F)F)N=C(c3ccccc3)NC2=O)n1 (configuration not stated),0,-57*,1,-4,-64
C[C@@H]1CCCCO[C@@H](CN(C)CC2CCCCC2)[C@@H](C)CN([C@@H](C)CO)C(=O)c2cc(NC(=O)CCC(F)(F)F)ccc2O1,nt,nt,-3,nt,nt
O=C(NCc1ccccc1)c1c(Cl)nc(Cl)c(Cl)c1Cl,-21,35,nt,-77,65*
O=C(Cc1sc(Nc2ccccc2)nc1-c1ccccc1)NCc1ccccc1,7,21,75*,22,60*
CCc1ccc(NC(=O)C/C(C)=N/NC(=O)COc2ccc(C)cc2Br)cc1,-2,40,1,-3,59*
CC(C)Oc1ccc(CNC(=S)N/N=C/c2ccc([N+](=O)[O-])cc2)cc1,2,-67*,9,12,-74
C[C@@H]1CN([C@H](C)CO)C(=O)Cc2cc(NS(=O)(=O)c3cn(C)cn3)ccc2O[C@H]1CN(C)Cc1ccc(Cl)c(Cl)c1,nt,nt,7,nt,nt
Cc1ccc(-c2ccc(SCC(=O)NC3CCCCC3)nn2)cc1,4,5,52*,42,23
C[C@@H]1CN([C@H](C)CO)C(=O)c2cc(NS(=O)(=O)c3ccc(Cl)cc3)ccc2O[C@H]1CN(C)C(=O)Nc1cccc2ccccc12,nt,nt,-5,nt,nt
CCC(C)n1cnc2c(c1=O)c1nc3ccccc3nc1n2Cc1ccc(OC)cc1 (configuration not stated),-3,37,2,5,104*
COC(=O)C[C@H]1CC[C@@H]2[C@@H](COc3ccc(NC(=O)C4CCOCC4)cc3C(=O)N2C)O1,nt,nt,-3,nt,nt
SMILES,Wnt bcat act,HSF1 inh,esBAF inh,MITF act,HSF-1 act
O=C(COc1ccc(Cl)cc1)Nc1ccc(CN2CCOCC2)cc1,-5,nt,-1,10,nt
c1ccc(-n2ncc3c(NCc4cccs4)ncnc32)cc1,71*,42,45*,nt,66*
Cc1c(O)ccc(/C=N/Nc2nc(-c3cccnc3)nc3ccccc23)c1O,21,-5,nt,65,-14
C[C@@H]1CN([C@H](C)CO)C(=O)c2cc(C#Cc3ccccc3F)cnc2O[C@@H]1CN(C)C(=O)C1CCCCC1,nt,nt,1,nt,nt
COc1ccc(NC(=O)Nc2ccc3c(c2)C(=O)N([C@@H](C)CO)C[C@H](C)[C@H](CN(C)CC2CCCCC2)OCCCC[C@H](C)O3)cc1,nt,nt,-3,nt,nt
CN1CCN(C(=O)c2ccc(-c3cccs3)s2)CC1,36*,31,nt,nt,37
O=C(O)c1cccc(COc2ccccc2Cl)c1,-13,-86*,-79,-92,-88
CNC(=O)c1sc(-c2ccc(Cl)cc2)nc1C,8,13,68*,40,30
CC(CCc1ccccc1)NC(=O)COC(=O)c1ccc(S(C)(=O)=O)c([N+](=O)[O-])c1 (configuration not stated),-19,-79*,nt,8,-78
